Screens from PubChem.
Tau fibril FP: qHTS for Inhibitors of Tau Fibril Formation, Fluorescence Polarization; Potency, µM (highest dose often 57.7 µM), hits mostly inhibitors; K18 P301L tau heparin fibrillization, Alexa594 FP, 6 h; 280,000 tested, 0.39% active; also: nearly all actives have a fitted effect of over 55% in size
Target sequence (P10636 561-689 P618L limits assumed): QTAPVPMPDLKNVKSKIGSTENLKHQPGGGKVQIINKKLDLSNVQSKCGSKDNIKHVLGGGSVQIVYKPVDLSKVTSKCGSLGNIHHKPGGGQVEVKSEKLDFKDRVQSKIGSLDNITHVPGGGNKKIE
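Human K18 P301L fragment (15 uM unlabeled plus 0.24 uM Alexa 594-labeled) in 100 mM sodium acetate pH 7 with compound, aggregation induced by 20 uM heparin for 6 hr at 37 C. ThT (30 uM) added for 1 hr, then Alexa 594 FP read.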
TRb SRC2 PPI: qHTS for Inhibitors of the Interaction of Thyroid Hormone Receptor and Steroid Receptor Coregulator 2 | Potency, µM (highest dose often 106 µM), most hits filed as inhibitors | TRbeta-SRC2 peptide binding, fluorescence polarization; receptor liganded with 1 µM T3 | AID 1469, 2008 | 280,000 tested, 0.065% active; also: nearly all actives have a fitted effect of over 50% in size
Target sequence (P10828 whole entry, looked up): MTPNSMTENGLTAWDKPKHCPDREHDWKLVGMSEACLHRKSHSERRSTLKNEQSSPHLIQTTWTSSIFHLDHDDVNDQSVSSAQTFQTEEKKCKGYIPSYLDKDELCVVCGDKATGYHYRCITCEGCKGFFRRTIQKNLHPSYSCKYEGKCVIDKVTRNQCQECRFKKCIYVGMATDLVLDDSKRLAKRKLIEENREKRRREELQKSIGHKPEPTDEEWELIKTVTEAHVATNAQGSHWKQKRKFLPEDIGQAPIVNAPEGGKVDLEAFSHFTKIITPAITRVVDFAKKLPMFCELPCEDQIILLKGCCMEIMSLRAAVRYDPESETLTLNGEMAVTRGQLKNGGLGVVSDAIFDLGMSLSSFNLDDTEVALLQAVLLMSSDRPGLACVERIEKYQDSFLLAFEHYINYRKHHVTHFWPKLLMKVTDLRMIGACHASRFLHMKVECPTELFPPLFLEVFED
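Binding of a 20-amino-acid Texas Red SRC2 peptide (20 nM) to TRb ligand-binding domain (0.6 uM) with agonist T3 at 1 uM was followed by fluorescence polarization after a 5 hr room-temperature incubation.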
Tau ThT inhib: qHTS for Inhibitors of Tau Fibril Formation, Thioflavin T Binding; Microtubule-associated protein tau (Homo sapiens), P10636; recombinant tau K18 P301L, heparin-induced fibrillization, ThT fluorescence; Potency, µM (series often up to 57.4 µM), most hits filed as inhibitors; 270,000 tested, 2.1% active; also: nearly all actives have a fitted effect of over 55% in size
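Heparin-induced (20 uM) aggregation of recombinant human K18 P301L tau, 15 uM unlabeled with 0.24 uM labeled, pH 7 acetate buffer, 6 hr at 37 C with compound. Fibrils quantified by 30 uM ThT fluorescence after 1 hr ambient incubation.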
TR SRC2 fluor cs: Total Fluorescence Counterscreen for Inhibitors of the Interaction of Thyroid Hormone Receptor and Steroid Receptor Coregulator 2 | AID 1479, 2009 | Potency, µM (top dose mostly 106 µM) | TRb/SRC2 Texas Red total fluorescence interference | 280,000 tested, 0.29% active; active = well fitted curve in either direction with a large enough effect; inconclusive = small, poorly fitted or top-dose-only effect
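Flags fluorescent or light-absorbing compounds by total fluorescence, S + 2P, at 555 nm excitation and 632 nm emission. Mixture: 20 nM Texas Red SRC2 peptide, 0.6 uM human TRb LBD, 1 uM T3, 5% DMSO; compound exposure 5 h at ambient temperature.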
GoLoco inh red: qHTS Assay for Inhibitors of RGS12 GoLoco Motif Activity (Red Fluorophore); Guanine nucleotide-binding protein G(i) subunit alpha-1 (Homo sapiens), P63096; Gai1:RGS12 GoLoco peptide FP, rhodamine, 10 min; Potency, µM (top dose mostly 61.6 µM), hits mostly inhibitors; 230,000 tested, 0.44% active; active = well fitted inhibition curve with a large enough effect, not every such curve was filed as active; inactive = no such curve, though single readings can be large or run the other way; also: nearly all actives have a fitted effect of over 30% in size
Tau fluor counter: Counterscreen qHTS for Inhibitors of Tau Fibril Formation, Fluorescence Polarization; 280,000 tested, 0.93% active; Potency, µM (series often up to 57.7 µM); AID 1463, 2008; tau K18 P301L Alexa594 fluorescence, heparin fibrillization; also: nearly all actives have a fitted effect of over 55% in size
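Human tau K18 P301L (15 uM unlabeled, 0.24 uM Alexa 594-labeled) in 100 mM sodium acetate pH 7 with 20 uM heparin, 6 hr at 37 C. ThT 30 uM added, 1 hr ambient; Alexa 594 FP and total fluorescence read at 555/632 nm.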
Numbers stand for hits; . = inactive; ? = inconclusive; / = no result given; [ ] = remark or other dose. In the library only some 3.2% were active in any assay of this set; here they are far more common. Unless noted, calls follow the shape of the dose curve; as a rule, active = well fitted curve in the direction sought with a large enough effect; inconclusive = small, poorly fitted or top-dose-only effect, or another doubt; inactive = no such curve, though single readings can be large; an effect the other way counts as inactive or inconclusive.

SMILES	Tau fibril FP	TRb SRC2 PPI	Tau ThT inhib	TR SRC2 fluor cs	GoLoco inh red	Tau fluor counter
COC(=O)c1c(-c2cccs2)csc1NC(=O)c1ccc(C(C)(C)C)cc1	22µM	.	25µM	.	/	.
c1cc(-c2cccs2)nc(-c2cccs2)c1	?	.	?	.	.	.
COC(=O)C1=C(C)NC(=O)/C1=C\c1cc(C)n(-c2ccccc2)c1C	.	.	13µM	.	.	?
COCCCNC(=O)c1ccc2c3c(onc13)-c1ccccc1C2=O	?	.	6.3µM	.	20µM	5.6µM[quencher]
CCCC(=O)Nc1nc(C)c(-c2csc(Nc3ccccc3C)n2)s1	?	.	?	.	.	.
O=C(O)c1cccc(NC2=C(N3CCOCC3)C(=O)c3ccccc3C2=O)c1	?	.	32µM	.	.	?
Cc1cccc(CNc2cc(-c3ccoc3)ncn2)c1	?	.	18µM	.	.	.
O=C(NCCSc1c[nH]c2ccccc12)c1c(F)cccc1F	.	.	.	.	.	.
O=C(N/N=C/c1ccc(Sc2ccccn2)o1)c1cc2ccccc2cc1O	.	?	14.1µM	31.6µM[quencher]	.	?
COc1cccc(Nc2nc(-c3cccs3)nc3ccccc23)c1	25µM	.	.	.	.	?
Cc1ccc(SCC(=O)NCCCN2CCOCC2)cc1	.	.	.	.	.	.
CCOC(=O)c1ccc(NC(=O)c2nc[nH]c2C(=O)N[C@@H](CC(C)C)C(=O)OC(C)(C)C)cc1	?	.	?	.	.	?
Cc1nc(NC(=O)c2ccccc2)sc1-c1csc(NCc2ccccc2)n1	?	.	?	.	.	13µM[quencher]
Cc1cc(C)cc(Nc2cc(=O)n(C3CCCCC3)c(=O)[nH]2)c1	.	.	.	.	.	.
CN1C2CCC1/C(=C\c1ccccc1)C(=O)/C2=C\c1ccccc1	?	.	16µM	.	.	.
CCOc1ccc(NC(=O)c2ccc3nc(C(C)C)oc3c2)cc1	.	.	.	.	/	.
C/C=C(\C)[C@H](O)C[Si](C)(C)c1ccccc1	.	.	.	.	.	.
CC[C@H](C)[C@@H](NC(=O)O[C@@H]1Cc2cc(OC)ccc2O[C@H]1c1cccc(OC)c1)C(=O)OC	.	.	.	.	.	.
Cc1cnc(CNc2ncncc2-c2ccccc2C(F)(F)F)cn1	.	.	.	.	.	.
CCCC(=O)N1c2ccccc2C(=C2SC(C(=O)OC)=C(C(=O)OC)S2)C(=S)C1(C)C	?	.	2.2µM	.	.	?
COc1ccc(-c2ccc(C(c3c(C)[nH][nH]c3=O)c3c(C)[nH][nH]c3=O)o2)c([N+](=O)[O-])c1	?	?	7.9µM	.	.	.
Cc1nc2ccccc2nc1N/N=C/c1ccc(O)cc1	.	.	14µM	.	.	?
CCCCCCC(=O)Nc1nc(C)c(-c2csc(Nc3cc(Cl)ccc3C)n2)s1	.	.	?	.	.	?
CCc1ccc2oc(-c3cc(NC(=O)c4cc(OC)c(OC)c(OC)c4)ccc3O)nc2c1	.	?	.	.	/	?
COc1ccc(C(=O)NCCNc2ccccc2[N+](=O)[O-])cc1	.	.	8.9µM	.	.	.
SMILES	Tau fibril FP	TRb SRC2 PPI	Tau ThT inhib	TR SRC2 fluor cs	GoLoco inh red	Tau fluor counter
CC(C)(C)C(=O)[C@H](C(c1ccccc1)N1CCOCC1)N1CCOCC1 (stereo partly specified)	/	/	/	/	.[14.2 µM]	/
NNC(=O)c1sc(-c2ccccc2)cc1N	.	.	?	.	.	.
C=C(C)C(O)C(CC/C=C(\C)C(=O)OCC)OC (stereo unspecified)	.[11.6 µM]	.[11.2 µM]	.[11.5 µM]	.[11.2 µM]	/	.[11.6 µM]
CCSC1=NC(=O)/C(=C2/C=Cc3ccccc3N2CC)S1	.	.	7.1µM	.	1.3µM	?
Nn1c(Nc2ccccc2)nc2sc3c(c2c1=O)CCC3	.	.	20µM	.	.	28µM[quencher]
Cc1ccc(Nc2cc(C)c3c(O)cccc3n2)cc1C	?	.	/	.	.	14µM[quencher]
CCOc1cc(C(=O)Nc2ccc(NC(=O)c3cc4ccccc4o3)c(OC)c2)cc(OCC)c1OCC	.	.	.	35µM[quencher]	/	.
NC(=O)CC(NC(=O)c1ccccc1)c1ccc(NCCc2cccc(F)c2)c([N+](=O)[O-])c1 (stereo unspecified)	.	.	16µM	.	.	.
Cc1cc(=O)oc2c(CN3CCCCC3)c(O)c(Cl)cc12	.	.	.	.	.	.
COC(=O)C1=C(CSc2nc3c(cc2C#N)CN(C)CC3)OC(N)=C(C#N)C1c1ccc(F)cc1 (stereo unspecified)	?	.	25µM	.	.	?
O=C(CCNc1ccc(Cc2ccncc2)cc1)c1ccc([N+](=O)[O-])cc1	.	.	10µM	.	.	7.9µM[quencher]
O=C(O)c1cccc(Nc2cc(Cl)c3nonc3c2[N+](=O)[O-])c1	.	.	3.5µM	.	.	?
O=C(Nc1sc(-c2ccccc2)cc1C(=O)O)c1ccccc1	.	.	13µM	.	.	?
CC1=C(C#N)C(c2ccccc2)C2=C(N1)c1ccccc1C2=O (stereo unspecified)	.	.	13µM	.	.	25µM[quencher]
O=C1[C@H]2[C@H]3[C@H](O)[C@H](O)C/C(=N/OCc4ccccc4)[C@@H]3CC[C@@H]2C(=O)N1C[C@@H]1CCCO1	.[11.6 µM]	.[11.2 µM]	.[11.5 µM]	.[11.2 µM]	/	.[11.6 µM]
Cc1nc(Nc2ccc(C(=O)O)cc2)sc1-c1ccccc1	.	.	.	.	.	.
CCOC(=O)c1c(N)sc2c(OC)c(Br)ccc12	.	.	?	.	.	25µM[quencher]
Cc1ccc(NC(=O)Cn2cc(S(=O)(=O)N3CCN(c4ccccc4F)CC3)c3ccccc3c2=O)cc1F	14µM	.	.	.	/	.
CN(C)c1ccc(-c2nc(-c3cccs3)c(-c3cccs3)[nH]2)cc1	.	.	?	.	/	10µM[quencher]
CCn1cnc2cc(NCc3ccc(C)cc3)ccc21	.	.	?	.	.	.
CN(C)S(=O)(=O)c1ccc(C(=O)Nc2nc3ccccc3[nH]2)cc1	.	.	.	.	.	.
CC1CCCO1 (stereo unspecified)	/	.	/	.	.	/
COC(=O)c1ccc(Nc2nc(-c3ccccc3Cl)nc3ccccc23)cc1	13µM	.	.	.	/	?
COCCCNC(=O)CSc1nc(-c2ccccc2)[nH]c1-c1ccc(C)cc1	.	.	.	.	/	?
